Laboratory results taken from PubChem BioAssay.
Calls of active or inactive are those of the source.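 The calls were made as follows, unless noted: active = superoxide response below 65% of plate, a cut near 3 SD across the whole screen; inactive = the rest.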

What was measured:
[1] = reduced mouse 2C T cell binding to pMHC/ICAM-1 vesicles – MLPCN validation set, flow cytometry, LFA-1/ICAM-1 modulator project, pilot screen (AID 2523;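 active = response below a set limit, under 55% cells CD8-positive and vesicle-bound, and CD8 cells' 90th-percentile brightness under 279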;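 as to vesicle binding response: mean PE anti-B7-1 fluorescence of CD8+ cells relative to row control; 100% = QL9-loaded vesicles with DMSO vehicle in the same plate row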); settings: 2C mouse CD8+ T cells, at 7 µM, stronger effect = lower value; double positive events: measured here: CD8+/vesicle+ event percentage
[2] = molecular target: Integrin beta-1 (Homo sapiens) + Integrin alpha-4 (Homo sapiens) (UniProt P13612+P05556); assay: alpha4beta1 integrin LIBS antibody binding reduction – U937 cells, HUTS-21 mAb, flow cytometry, validation set, VLA-4 allosteric modulator project, pilot screen (AID 2674;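 active = inhibition above 50%, about 3 SD of the validation set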;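 also: antibody binding induced by the VLA-4 ligand LDV present at three times its Kd; 0% = LDV ligand with antibody and no compound and 100% = antibody without LDV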); settings: HUTS-21 LIBS mAb binding, at 6.7 µM, stronger effect = higher value, binding induced by LDV ligand
[3] = calorie-restriction mimetic ROS inhibitors, yeast – validation compound set, pilot screen (AID 2706);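 also: yeast exposed to compound for one week at 30 degrees C before staining; 100% = mean of all compound wells on the same plate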; settings: S. cerevisiae aging, superoxide DHE fluorescence; at 10 µM, stronger effect = lower value
[4] = molecular target: Beta-adrenergic receptor kinase 1 (Homo sapiens) (UniProt P25098); assay: GRK2 binders displacing RNA aptamer, biochemical, validation, human GRK2, bead flow cytometry (AID 488806;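 active = aptamer binding inhibition above 30%, about 3 SD of noise from non-fluorescent compounds; inactive = inhibition at or below 30%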); settings: bead-bound GRK2, FAM-aptamer displacement, at 10 µM, stronger effect = higher value
[5] = molecular target: Beta-2 adrenergic receptor (Homo sapiens) (UniProt P07550); assay: agonist-induced loss of surface beta2AR – cell-based, FAP fluorogen, flow cytometry, validation set, pilot screen (AID 504459;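 active = percent response above 42, roughly 3 SD of non-fluorescent test compounds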;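 also: agonist-driven loss of surface beta2AR via internalization measured by FAP dye flow cytometry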); settings: Am2.2-beta2AR cells, at 10 µM, stronger effect = higher value
[6] = molecular target: AP-2 complex subunit beta (Homo sapiens) (UniProt P63010); assay: beta-arrestin/AP2 interaction blockers – biochemical, validation set, GST-AP2 beads, flow cytometry, pilot screen (AID 504541;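 active = inhibition above 54%, about 3 SD of non-fluorescent compounds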;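 also: AP2 carries R879A mutation and is captured from E. coli lysate; bead-bound FITC arrestin peptide fluorescence measuring arrestin peptide binding to AP2; 0% = DMSO wells and 100% = excess unlabeled arrestin peptide control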); settings: FITC arrestin peptide, at 10 µM, stronger effect = higher value, AP2 beta2 appendage fragment, R879A mutant
[7] = cytosolic pH regulators acting via V-ATPase – S. cerevisiae, pHLuorin, HTS validation (AID 504600; in the data active = response above about 15%;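 also: plate controls were DMSO for no effect and reference compound for full effect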); settings: V-ATPase proton transport, at 10 µM, stronger effect = higher value
[8] = test system: anti-desmoglein-3 scFv antibody binding to human DSG3; assay: blockers of pathogenic pemphigus antibody–desmoglein-3 binding – biochemical, validation compound set, bead-based, flow cytometry, pilot screen (AID 588368;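 active = binding below the plate cutoff, the plate median minus 3 SD, with a reading above zero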;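 also: signal is the median channel fluorescence of bead-bound GFP antibody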); settings: Protein G beads, DSG3-Fc, scFv-GFP binding, at 10 µM, stronger effect = lower value
[9] = Nile Red efflux blockade in pump-expressing yeast – validation compound set, multiplex, phenotypic, pilot screen (AID 588506;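 active = efflux inhibition above 0.42, the validation set average plus 4 SD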;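 also: Nile Red retained in cells so higher fluorescence means more efflux inhibition; 0 = negative control wells and 1 = enniatin B 25 µM full block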); settings: S. cerevisiae pump-expressing triplex, Nile Red efflux flow cytometry; at 10 µM; stronger effect = higher value; the pumps come from Candida albicans
[10] = molecular target: ATP-binding cassette sub-family B member 6 (Homo sapiens) (UniProt Q9NP58); assay: blockers of ABCB6-driven porphyrin uptake – K562-ABCB6 cells, flow cytometry, validation set, pilot screen (AID 588550;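 active = inhibition above the screen-wide mean plus 3 SD, about 51%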;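 also: 0% = DMSO wells and 100% = benzethonium chloride 70 µM positive control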); settings: K562-ABCB6 porphyrin accumulation, 1 h, at 10 µM, stronger effect = higher value
[11] = AML differentiation inducers, ER-HoxA9 marrow cells – cell-based, GFP/MAC1 double positive, flow cytometry, validation set, primary screen (AID 588685;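 active = differentiation response of at least 50%, scaled between solvent and reference control, from cells with both markers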;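 also: compound exposure lasts four days before antibody staining and flow analysis; 0% = DMSO wells and 100% = 5 µM fulvestrant positive control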); settings: stronger effect = higher value, normalized: vehicle 0, fulvestrant 100

Chain of Beta-adrenergic receptor kinase 1 (Homo sapiens) (P25098 whole entry, looked up): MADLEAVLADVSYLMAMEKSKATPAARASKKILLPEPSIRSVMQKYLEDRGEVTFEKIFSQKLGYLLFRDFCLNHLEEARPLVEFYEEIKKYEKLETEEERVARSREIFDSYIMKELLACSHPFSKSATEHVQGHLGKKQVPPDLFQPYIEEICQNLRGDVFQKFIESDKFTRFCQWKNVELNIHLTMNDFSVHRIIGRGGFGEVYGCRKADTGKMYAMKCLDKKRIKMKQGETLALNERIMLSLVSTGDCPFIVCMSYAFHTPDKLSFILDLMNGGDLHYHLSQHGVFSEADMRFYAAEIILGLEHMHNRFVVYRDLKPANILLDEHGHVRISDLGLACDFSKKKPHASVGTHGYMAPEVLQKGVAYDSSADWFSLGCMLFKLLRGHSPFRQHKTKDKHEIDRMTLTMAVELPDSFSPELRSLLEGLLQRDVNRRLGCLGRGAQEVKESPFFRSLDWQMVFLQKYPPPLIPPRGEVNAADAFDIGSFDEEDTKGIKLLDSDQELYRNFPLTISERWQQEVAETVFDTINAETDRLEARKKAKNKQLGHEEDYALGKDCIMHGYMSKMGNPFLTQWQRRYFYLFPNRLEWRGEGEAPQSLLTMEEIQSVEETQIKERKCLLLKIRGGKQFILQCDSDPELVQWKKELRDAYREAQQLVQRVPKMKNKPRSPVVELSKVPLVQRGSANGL
Chain of Integrin beta-1 (Homo sapiens) + Integrin alpha-4 (Homo sapiens) (P05556 whole entry, looked up): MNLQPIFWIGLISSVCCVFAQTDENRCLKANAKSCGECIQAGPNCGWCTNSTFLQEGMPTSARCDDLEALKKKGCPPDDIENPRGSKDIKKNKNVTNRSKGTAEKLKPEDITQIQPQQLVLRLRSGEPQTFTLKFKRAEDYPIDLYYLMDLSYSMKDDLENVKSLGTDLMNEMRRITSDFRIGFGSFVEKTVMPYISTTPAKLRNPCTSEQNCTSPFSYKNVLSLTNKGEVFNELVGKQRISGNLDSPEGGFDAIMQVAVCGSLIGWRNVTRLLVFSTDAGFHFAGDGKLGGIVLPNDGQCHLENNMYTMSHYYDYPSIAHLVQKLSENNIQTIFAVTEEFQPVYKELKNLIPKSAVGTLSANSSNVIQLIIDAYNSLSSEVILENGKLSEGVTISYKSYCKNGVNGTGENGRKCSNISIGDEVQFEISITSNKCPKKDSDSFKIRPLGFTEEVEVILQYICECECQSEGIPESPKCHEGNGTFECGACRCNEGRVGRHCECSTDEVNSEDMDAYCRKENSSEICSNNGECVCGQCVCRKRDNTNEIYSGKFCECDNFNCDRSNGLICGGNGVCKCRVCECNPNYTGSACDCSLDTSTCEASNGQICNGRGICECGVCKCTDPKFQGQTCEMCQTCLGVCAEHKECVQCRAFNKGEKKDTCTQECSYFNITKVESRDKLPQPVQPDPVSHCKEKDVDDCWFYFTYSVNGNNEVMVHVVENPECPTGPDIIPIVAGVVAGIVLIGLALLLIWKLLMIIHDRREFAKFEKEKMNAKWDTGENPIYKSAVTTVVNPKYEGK
Chain of Integrin beta-1 (Homo sapiens) + Integrin alpha-4 (Homo sapiens) (P13612 whole entry, looked up): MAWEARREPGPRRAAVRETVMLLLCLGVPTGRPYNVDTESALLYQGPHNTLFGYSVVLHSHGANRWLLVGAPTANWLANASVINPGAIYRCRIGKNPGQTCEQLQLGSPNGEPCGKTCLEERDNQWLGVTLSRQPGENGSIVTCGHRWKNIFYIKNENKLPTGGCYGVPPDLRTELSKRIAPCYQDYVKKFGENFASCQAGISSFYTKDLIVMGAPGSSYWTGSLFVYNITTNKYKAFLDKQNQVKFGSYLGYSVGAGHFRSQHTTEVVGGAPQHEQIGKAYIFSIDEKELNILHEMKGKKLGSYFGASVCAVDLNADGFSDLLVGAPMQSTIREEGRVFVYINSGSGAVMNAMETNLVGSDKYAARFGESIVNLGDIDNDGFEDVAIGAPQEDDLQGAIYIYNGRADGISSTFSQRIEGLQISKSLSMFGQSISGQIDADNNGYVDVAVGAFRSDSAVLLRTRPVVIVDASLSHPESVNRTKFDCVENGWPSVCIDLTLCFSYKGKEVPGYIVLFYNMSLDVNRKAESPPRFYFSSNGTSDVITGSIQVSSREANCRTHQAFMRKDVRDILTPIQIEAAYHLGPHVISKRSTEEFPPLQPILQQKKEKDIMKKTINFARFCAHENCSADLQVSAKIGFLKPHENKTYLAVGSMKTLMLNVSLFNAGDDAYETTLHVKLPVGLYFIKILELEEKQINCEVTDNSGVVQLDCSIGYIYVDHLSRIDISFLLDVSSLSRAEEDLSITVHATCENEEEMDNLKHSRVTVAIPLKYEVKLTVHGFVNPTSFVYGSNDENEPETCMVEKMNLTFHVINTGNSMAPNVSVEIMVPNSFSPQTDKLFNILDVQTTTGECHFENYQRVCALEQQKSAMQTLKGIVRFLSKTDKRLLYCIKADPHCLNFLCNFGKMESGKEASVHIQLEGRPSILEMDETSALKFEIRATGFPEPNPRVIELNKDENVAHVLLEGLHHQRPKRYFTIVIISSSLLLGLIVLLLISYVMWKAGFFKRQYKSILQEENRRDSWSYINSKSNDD
Chain of Beta-2 adrenergic receptor (Homo sapiens) (P07550 whole entry, looked up): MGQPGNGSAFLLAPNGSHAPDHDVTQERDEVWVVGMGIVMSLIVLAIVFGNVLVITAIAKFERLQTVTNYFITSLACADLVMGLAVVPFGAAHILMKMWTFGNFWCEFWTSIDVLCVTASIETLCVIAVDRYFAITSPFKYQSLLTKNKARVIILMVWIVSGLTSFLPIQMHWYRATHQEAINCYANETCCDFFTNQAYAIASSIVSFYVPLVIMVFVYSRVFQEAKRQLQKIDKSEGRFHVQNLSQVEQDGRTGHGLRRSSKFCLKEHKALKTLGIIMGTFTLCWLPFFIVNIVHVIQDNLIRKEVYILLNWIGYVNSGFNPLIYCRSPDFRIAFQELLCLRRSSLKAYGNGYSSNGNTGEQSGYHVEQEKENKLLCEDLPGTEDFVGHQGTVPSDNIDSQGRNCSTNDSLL
Chain of ATP-binding cassette sub-family B member 6 (Homo sapiens) (Q9NP58 whole entry, looked up): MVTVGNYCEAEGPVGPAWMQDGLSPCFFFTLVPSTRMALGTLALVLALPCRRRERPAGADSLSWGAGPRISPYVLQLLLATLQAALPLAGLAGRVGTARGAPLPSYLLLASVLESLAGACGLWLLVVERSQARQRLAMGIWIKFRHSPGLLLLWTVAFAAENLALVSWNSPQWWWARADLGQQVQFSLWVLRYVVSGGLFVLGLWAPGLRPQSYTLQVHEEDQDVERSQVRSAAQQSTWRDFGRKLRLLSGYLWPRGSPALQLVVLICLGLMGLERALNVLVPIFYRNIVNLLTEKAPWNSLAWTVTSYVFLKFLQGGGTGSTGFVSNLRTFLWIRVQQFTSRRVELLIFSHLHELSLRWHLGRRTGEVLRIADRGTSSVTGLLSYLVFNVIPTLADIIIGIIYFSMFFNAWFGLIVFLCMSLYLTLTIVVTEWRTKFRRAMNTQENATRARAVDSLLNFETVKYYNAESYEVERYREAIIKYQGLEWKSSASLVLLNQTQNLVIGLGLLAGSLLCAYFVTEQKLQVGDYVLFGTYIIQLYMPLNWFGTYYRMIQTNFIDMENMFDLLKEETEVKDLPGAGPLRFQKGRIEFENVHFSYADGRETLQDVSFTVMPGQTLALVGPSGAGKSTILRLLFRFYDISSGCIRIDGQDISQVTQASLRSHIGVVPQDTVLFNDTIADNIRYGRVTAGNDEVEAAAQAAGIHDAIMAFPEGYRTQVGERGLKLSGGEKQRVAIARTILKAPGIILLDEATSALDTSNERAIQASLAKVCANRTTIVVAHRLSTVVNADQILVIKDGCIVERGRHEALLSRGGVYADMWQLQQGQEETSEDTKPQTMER
Chain of AP-2 complex subunit beta (Homo sapiens) (P63010 whole entry, looked up, the tested form may be a part, one chain of several): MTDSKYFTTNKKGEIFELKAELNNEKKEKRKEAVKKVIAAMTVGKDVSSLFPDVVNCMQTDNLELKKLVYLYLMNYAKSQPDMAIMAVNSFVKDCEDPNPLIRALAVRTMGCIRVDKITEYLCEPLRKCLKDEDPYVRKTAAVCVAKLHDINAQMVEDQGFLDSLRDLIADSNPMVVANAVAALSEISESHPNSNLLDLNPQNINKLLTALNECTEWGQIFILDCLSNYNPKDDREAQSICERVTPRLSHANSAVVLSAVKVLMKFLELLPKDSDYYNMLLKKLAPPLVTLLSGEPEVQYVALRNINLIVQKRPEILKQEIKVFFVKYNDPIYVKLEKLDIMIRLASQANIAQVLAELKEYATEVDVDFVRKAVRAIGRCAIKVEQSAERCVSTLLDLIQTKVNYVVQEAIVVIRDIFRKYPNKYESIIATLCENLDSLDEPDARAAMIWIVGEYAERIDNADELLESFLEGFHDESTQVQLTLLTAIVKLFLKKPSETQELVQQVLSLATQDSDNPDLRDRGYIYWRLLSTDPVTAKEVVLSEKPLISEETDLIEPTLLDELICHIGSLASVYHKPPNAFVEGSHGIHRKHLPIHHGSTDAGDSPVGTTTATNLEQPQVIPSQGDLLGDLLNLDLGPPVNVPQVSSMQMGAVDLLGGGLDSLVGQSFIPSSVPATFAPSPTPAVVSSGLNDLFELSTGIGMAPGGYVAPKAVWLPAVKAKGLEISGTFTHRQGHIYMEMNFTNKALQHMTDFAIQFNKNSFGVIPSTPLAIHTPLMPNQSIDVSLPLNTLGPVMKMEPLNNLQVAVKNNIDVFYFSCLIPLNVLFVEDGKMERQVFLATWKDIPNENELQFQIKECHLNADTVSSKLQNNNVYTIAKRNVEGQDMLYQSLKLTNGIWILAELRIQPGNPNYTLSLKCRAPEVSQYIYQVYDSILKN

Row | Compound | double positive events [1] | vesicle binding response [1] | inhibition [2] | superoxide response (% of plate) [3] | aptamer binding inhibition [4] | response [5] | inhibition [6] | response [7] | binding (% of control) [8] | efflux inhibition (fraction of control) [9] | inhibition [10] | differentiation response [11]
1 | C=C(C)c1nc2cc(OC)c(OC)cc2c(=O)o1 | 66.2% | 181% (inactive) | -9.06% (inactive) | 96.8% (inactive) | 0% (inactive) | -1.85% (inactive) | 0.91% (inactive) | 2.81% (inactive) | 105% (inactive) | -0.46 (inactive) | 11% (inactive) | 9.01% (inactive)
2 | Cc1cccc(N2C(=O)C3C(c4ccccc4)OC4(C(=O)c5ccccc5C4=O)C3C2=O)c1 (stereo unspecified) | 56.8% | 143% (inactive) | -5.89% (inactive) | 110% (inactive) | 3% (inactive) | 1.5% (inactive) | 6.34% (inactive) | -0.37% (inactive) | 104% (inactive) | 0.33 (inactive) | 5% (inactive) | -12% (inactive)
3 | O=C(NCCc1nc2ccccc2[nH]1)c1cccc(Br)c1 | 72.8% | 224% (inactive) | 11.9% (inactive) | 92.6% (inactive) | 4% (inactive) | -6.54% (inactive) | -1.76% (inactive) | 3.78% (inactive) | 97.8% (inactive) | -0.1 (inactive) | 5% (inactive) | 0.8% (inactive)
4 | COC(=O)c1cc(-c2c(C)oc3cc(OC)ccc3c2=O)c(C)o1 | 59.2% | 199% (inactive) | 2.3% (inactive) | 96.8% (inactive) | 1% (inactive) | 7.03% (inactive) | 2.24% (inactive) | 1.93% (inactive) | 105% (inactive) | -0.1 (inactive) | 8% (inactive) | 18.4% (inactive)
5 | COc1ccccc1C1(CC(=O)N2CCCCC2)CCOC(C(C)C)C1 (stereo unspecified) | 60.3% | 205% (inactive) | 6.4% (inactive) | 97.5% (inactive) | 0% (inactive) | 8.83% (inactive) | -7.8% (inactive) | 2.05% (inactive) | 105% (inactive) | 0.33 (inactive) | 6% (inactive) | 23.2% (inactive)
6 | CCC(=O)c1ccc(O)cc1 | 72% | 882% (inactive) | -6.68% (inactive) | 87.9% (inactive) | 3% (inactive) | -7.88% (inactive) | -11.7% (inactive) | 3.37% (inactive) | 94.5% (inactive) | -0.14 (inactive) | 19% (inactive) | 10% (inactive)
7 | CCc1cccc(OC2OC(CO)C(O)C(O)C2NC(C)=O)c1 (stereo unspecified) | 69.6% | 308% (inactive) | -5.38% (inactive) | 98.7% (inactive) | 1% (inactive) | -16.8% (inactive) | -1.83% (inactive) | 4.31% (inactive) | 103% (inactive) | -0.13 (inactive) | 7% (inactive) | 0.92% (inactive)
8 | COc1ccc(CCNC(=O)c2c(O)c3c([nH]c2=O)CCCC3)cc1 | 62.2% | 180% (inactive) | 3.14% (inactive) | 124% (inactive) | -6% (inactive) | -28.9% (inactive) | -16.3% (inactive) | 9.51% (inactive) | 30.9% (active) | 0 (inactive) | 1% (inactive) | -0.06% (inactive)
9 | CC(=O)Oc1ccc(C2OC(=O)c3ccccc3N2C(C)=O)cc1 (stereo unspecified) | 63.2% | 146% (inactive) | 19% (inactive) | 98.4% (inactive) | 1% (inactive) | 15.3% (inactive) | 0.53% (inactive) | -2.98% (inactive) | 98.1% (inactive) | 0.03 (inactive) | 8% (inactive) | -4.57% (inactive)
10 | CCCN1C[C@H](CSC)C[C@@H]2c3cccc4[nH]cc(c34)C[C@H]21 | 58.9% | 167% (inactive) | -8.78% (inactive) | 77.2% (inactive) | -1% (inactive) | -19.4% (inactive) | 1.85% (inactive) | 78.5% (active) | 105% (inactive) | 0 (inactive) | -37% (inactive) | -10.9% (inactive)
11 | COC1CCCCC1Nc1ccc(C)c(C)c1 (stereo unspecified) | 59.5% | 262% (inactive) | -1.79% (inactive) | 100% (inactive) | 5% (inactive) | 6.1% (inactive) | -5.05% (inactive) | 0.08% (inactive) | 94.7% (inactive) | 0.05 (inactive) | 5% (inactive) | -12% (inactive)
12 | COc1cc2c3c(c1)C1(C(=O)N3C(C)(C)C=C2C)C(C#N)=C(N)Oc2cc(C)oc(=O)c21 (stereo unspecified) | 60.1% | 172% (inactive) | 2.3% (inactive) | 96.8% (inactive) | -1% (inactive) | -71.3% (inactive) | -6.4% (inactive) | -0.54% (inactive) | 110% (inactive) | 0.4 (inactive) | 5% (inactive) | 79.2% (active)
13 | CC(=O)O[C@H]1CC[C@H]2[C@@H]3CCc4cc(O)ccc4[C@H]3CC[C@]12C | 58.2% | 234% (inactive) | 15.9% (inactive) | 80.4% (inactive) | 1% (inactive) | -33% (inactive) | 6.38% (inactive) | 2.35% (inactive) | 101% (inactive) | 0.21 (inactive) | 5% (inactive) | -1.05% (inactive)
